# The list is not random: actives were taken first. Their share in the collection is about 4.1%.
# MEKK3 PB1 HTS: modulators of MEKK3-MEK5 PB1 binding, primary screen, biochemical, wildtype MEKK3, multiplex bead flow cytometry, Alexa488-MEK5 | Mitogen-activated protein kinase kinase kinase 3 (Homo sapiens), Q99759 | bead-based flow cytometry, Alexa488-MEK5 binding to MEKK3; actives lie on both sides; 0 = blocked by unlabeled MEK5, 100 = vehicle | binding response (% of control), % at 10 µM | actives 1.4% (n = 290,000);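 active = binding response more than 3 SD above or below the average of its plate-row segment, actives on both sides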;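 also: Alexa488 bead fluorescence after subtracting the streptavidin-only scavenger bead signal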
# MEKK2mut PB1 HTS: MEK5 binding signal on mutant MEKK2 PB1, primary screen, biochemical, multiplex bead flow cytometry, Alexa488-MEK5; percent response, % at 10 µM; AID 1530, 2009; actives 0.35% (n = 290,000); Alexa488-MEK5 binding to MEKK2 mutant; in the data active = percent response above about 24%, passing the limit was not always enough
# CHT PAM: CHT positive allosteric modulators, primary screen, cell-based, membrane potential dye, choline EC20 | High affinity choline transporter 1 (Homo sapiens), Q9GZV3 | CHT-expressing cells; stronger effect = higher value; LV-AA mutant CHT in HEK293 cells | B-score at 10 µM | actives 0.49% (n = 310,000) | AID 488977, 2010;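 active = initial fluorescence not abnormally high and integrated response B-score, plate-corrected, over 3 SD above library mean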
# Target sequence (Q9GZV3 whole entry, looked up): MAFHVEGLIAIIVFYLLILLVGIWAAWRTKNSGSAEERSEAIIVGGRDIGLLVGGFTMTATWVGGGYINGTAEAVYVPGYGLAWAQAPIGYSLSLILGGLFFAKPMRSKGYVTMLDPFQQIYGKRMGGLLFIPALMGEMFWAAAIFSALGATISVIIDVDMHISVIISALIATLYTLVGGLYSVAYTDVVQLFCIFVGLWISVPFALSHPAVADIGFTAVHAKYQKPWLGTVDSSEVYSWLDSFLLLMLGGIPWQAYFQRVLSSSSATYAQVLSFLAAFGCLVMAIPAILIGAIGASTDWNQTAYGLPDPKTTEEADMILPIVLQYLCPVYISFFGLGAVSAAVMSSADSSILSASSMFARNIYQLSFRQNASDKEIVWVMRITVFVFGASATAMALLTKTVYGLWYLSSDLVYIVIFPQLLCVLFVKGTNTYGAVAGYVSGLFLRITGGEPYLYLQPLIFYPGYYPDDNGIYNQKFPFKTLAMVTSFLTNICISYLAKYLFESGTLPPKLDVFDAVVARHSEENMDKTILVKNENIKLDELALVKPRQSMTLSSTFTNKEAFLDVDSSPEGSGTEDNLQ
# CHT inh: inhibitors of human choline transporter CHT | CHT-expressing cells, membrane potential dye, choline response; stronger effect = lower value | B-score at 10 µM | AID 488975, 2010 | actives 0.86% (n = 310,000) | High affinity choline transporter 1 (Homo sapiens), Q9GZV3;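 active = B-score over 3 SD under the library average, and starting fluorescence ratio not unusually high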;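 also: choline stimulus applied at its EC90 after an EC20 pre-addition; B-score computed on integrated fluorescence ratio after choline addition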
# MEKK2 WT-MEK5: modulators of MEK5 binding to wildtype MEKK2, primary screen, biochemical, multiplex bead flow cytometry, Alexa488-MEK5 | Alexa488-MEK5 binding to MEKK2 WT; actives lie on both sides | binding response (% of control), % at 10 µM | actives 1.1% (n = 290,000); in the data active = binding response below about 67% or above about 130%
# SUMO Mot1 rescue: yeast Mot1-301 growth rescue at high temperature, primary screen, SUMOylation pathway inhibitor project, S. cerevisiae, ATP luminescence, 38.5C; S. cerevisiae Mot1-301 growth rescue; percent above DMSO median, 100 means doubled; growth rescue, % at 18.8 µM; actives 1% (n = 320,000);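 active = every valid replicate shows activation above 250% relative to neutral control wells; inactive = the rest, any valid replicate at or below 250%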;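 also: OY570 slx delta 5 strain wells were the positive control but not used for scaling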
# MEKK2wt confirm: modulators of MEK5 binding to wildtype MEKK2, confirmation, biochemical, single concentration, multiplex bead flow cytometry; Alexa488-MEK5 binding to MEKK2 WT; actives lie on both sides; actives 2.4% (n = 5,900); shares compounds with MEKK3 PB1 HTS; binding response (% of control), % at 10 µM; in the data active = binding response below about 16% or above about 210%; inactive = in between
# MEKK2mut confirm: mutant MEKK2 PB1-MEK5 binding signal retest – biochemical, single concentration, multiplex bead flow cytometry, confirmation; shares compounds with MEKK3 PB1 HTS; percent response, % at 10 µM; AID 1893, 2009; Alexa488-MEK5 binding to MEKK2 mutant; actives 2% (n = 5,900); in the data active = percent response mostly above about 71%, no sharp cut-off; inactive = mostly below about 38%;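 also: higher means compound restores mutant binding toward wildtype level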
# MEKK3-MEK5 inh: MEKK3 wild-type PB1 binding to MEK5, inhibitors, confirmation, biochemical, bead multiplex flow cytometry, single concentration, wildtype; shares compounds with MEKK3 PB1 HTS; Alexa488-MEK5 binding to MEKK3; stronger effect = lower value; binding response (% of control), % at 10 µM; actives 1.8% (n = 5,900);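 active = binding response below 72% of control, or above a set upper limit, though filed actives all read lower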;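 also: 100% = DMSO only wells and 0% = binding blocked by excess unlabeled MEK5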
# An asterisk follows results filed as active; i = inactive; / = not tested or not shown; [ ] = another dose, or the depositor's remark.
SMILES,MEKK3 PB1 HTS,MEKK2mut PB1 HTS,CHT PAM,CHT inh,MEKK2 WT-MEK5,SUMO Mot1 rescue,MEKK2wt confirm,MEKK2mut confirm,MEKK3-MEK5 inh
CN(Cc1ccccc1)c1ncc(C=O)s1,103,14,i,i,104,3,/,/,/
O=[N+]([O-])c1cc2c(cc1CN1CCN(CCOCCO)CC1)OCO2,112,23,i,i,149*,-13,99,-1,99
COc1cc(OC)c(NS(=O)(=O)c2ccc3c(c2)NC(=O)CO3)cc1Cl,101,3,i,i,104,3,/,/,/
COC(=O)Nc1nn(Cc2ccccc2F)cc1Br,74*[inhibitor],-10,i,i,82,13,104,8,104
C/C(=C\c1ccccc1)CN1CCC(C(=O)N2CCC(C)CC2)CC1,99,7,i,i,95,149,/,/,/
O=C(COc1ccccc1)NCC1(N2CCCCC2)CCCCC1,103,31,i,i,147*,4,115,-2,101
COc1cc(NC(=O)C(C)Oc2ccccc2)cc(OC)c1 (stereo not drawn),0.0*[inhibitor],-27,i,i,0.0*[inhibitor],3,104,6,107
O=Cc1cnc(N2CCN(Cc3ccccc3)CC2)s1,68*[inhibitor],-45,i,i,70,7,117,12,101
Cc1cc(C)cc(OCCCCCNCCO)c1,103,8,i,i,105,14,/,/,/
CCOc1ccc(N(C)C(=O)CCc2nnc3ccc(N4CCCCC4)nn23)cc1,103,3,i,i,107,-9,/,/,/
CSC(=NC#N)N1CCN(c2ccc(Cl)cc2)CC1,101,-1,i,i,100,/,/,/,/
CCN(CC)CCNC(=O)c1cn(CC)c2ccc(S(=O)(=O)N(C)C3CCCCC3)cc2c1=O,103,3,i,i,104,7,/,/,/
CNC(=O)C(=O)Nc1c(C)cc(C)cc1C,134*,1,i,i,111,0,-1.0*[inhibitor],-29,0.0*
NCC12CC3CC(C1)CC(c1ccc(Br)cc1)(C3)C2,110,21,i,i,153*,12,133,22,101
Cc1ccc(-c2c[n+]3c(n2-c2ccccc2)CCC3)cc1,99,6,i,i,89,99,/,/,/
CCOC(=O)c1sc(NC(C)=O)nc1-c1ccccc1,1.0*[inhibitor],-20,i,i,-2.0*[inhibitor],-14,95,-4,95
CCOc1ncccc1C(=O)N1CCN(c2cccc(C)c2C)CC1,98,2,/,/,104,/,/,/,/
